Drawing on PubChem BioAssay (EPA / NIEHS), this text covers AC50 and outcome for 16 molecules.

Active and inactive are the calls of the source. Rule for the calls: active = hit-call score of the fitted dose curve at least 0.9, where 1 is the maximum; inactive = score below 0.9.

Read-out in this experiment: Lipase C (LIPC), LIPC (gene 3990)
Nature of the experiment: LTEA_HepaRG_LIPC: Life Technologies and Expression Analysis (LTEA) Assay for Lipase C (LIPC) using HepaRG (AID 2283514). The following applies: mRNA level, 48 h; actives raise or lower the signal. How it is done:
LTEA_HepaRG is a cell based, multiplexed-readout assay that uses HepaRG, a human liver cell line, with measurements taken at 48 hours after chemical dosing on a 96-well plate.LTEA_HepaRG_LIPC is one of 102 assay component(s) measured in the LTEA HepaRG cell culture assay. It is a marker of Steatosis.Data from the assay component LTEA_HepaRG_LIPC was analyzed into 1 endpoint. This assay endpoint, LTEA_HepaRG_LIPC, was analyzed with bidirectional fitting relative to DMSO as the negative control and baseline of activity. Using a type of inducible reporter, measures of mRNA induction for gain or loss-of-signal activity can be used to understand regulation of transcription factor activity. To generalize the intended target to other relatable targets, this assay endpoint is annotated to the esterase intended target family, where the subfamily is lipase.
A total of 1060 chemcials from the ToxCast library were tested in eight-point concentration-response experiments. Cell culture and cytotoxicity assays were conducted at Thermo Fisher Scientific's Custom Services facility (Madison, WI). A single lot of human HepaRG cells (Thermo Fisher Scientific, Frederick, MD) was used for the cell culture experiments. 96-well format collagen type I coated plates of human HepaRG cells were prepared using established methods. Briefly, cryopreserved HepaRG cells were thawed, plated at a density of approximately 100,000 cells/well in HepaRG Thaw, Plate, and General Purpose media (HPRG770, Thermo Fisher Scientific), and incubated for 48 hours. 0.5% DMSO was selected as vehicle control to balance the requisite need of DMSO in HepaRG cultures to maintain differentiation (for example, baseline metabolism, proportions of hepatocytes vs. cholangiocytes), while enabling further hepatic receptor pathway activation (for example, PXR and CAR) in response to chemical exposure. 48 hours after plating, the culture medium was replaced with HepaRG Serum-Free Incudtion Media. Cells were exposed to each test chemical in duplicate and maintained in CO2 incubators for another 48 hours. Chemical plates were thawed to room temperature and 200x concentrations of treatment groups were prepared. 8-point conentration-reponse curves were made with the highest exposure at 100 uM, followed by half-log dilutions, all in 0.5% DMSO. Each test plate contained variouse controls, induction positive controls (1mM phenobarbital), cytotoxicity positive controls ([…] aflatoxin B1), vehicle controls (0.5% DMSO), and total lysis controls (0.5% DMSO). Cell morphology images were taken using an Essen IncuCyte FLR automated microscope, with six 96-well plates imaged in about 24 minutes. Images were captured and exported and JPEG files. Spent culture media was transfered to black-well plates for the LDH assay, and remaining media was sorted at -80 C for later use. Cells were treated with RLT buffer and frozen until shipped for gene expression analysis. Total RNA was isolated from the cell suspension in 75 uL of Buffer RLT (Qiagen, Germantown, MD 20874) by Quintiles/Expression Analysis (Durham, NC) using a custom isolation procedure. Total RNA from each plate well was transferred to a preamplification plate. Fluidigm's 96.96 Dynamic ArrayTM (Fluidigm, Amsterdam, the Netherlands) technology was used for gene expression analyses by quantitative reverse transcription polymerase chain reaction (qRT-PCR, performed by Quintiles/Expression Analysis, Durham, NC)89. Standard TaqManTM Assays (Applied Biosystems/ThermoFisher Scientific, Foster City, CA) were used to assess the expression of 93 genes selected based on their selectivity and sensitivity to important hepatic receptors known to be modulated by environmental chemicals; importance in human hepatocyte functionality; and hepatotoxicity. […]
Take `O=C(CCCN1CCC(O)(c2ccc(Cl)cc2)CC1)c1ccc(F)cc1`: the AC50 is 84.9 µM (active).
On the same count and under the same terms, the value for `CCCCc1oc2ccccc2c1C(=O)c1cc(I)c(OCCN(CC)CC)c(I)c1` was 55.7 µM (active).
As to `CCCCC(CC)C(=O)O` (stereo unspecified), the call was inactive.
For the molecule `O=C1NS(=O)(=O)c2ccccc21`, the call was inactive.
As for `CCCCCCCCCCCCCCC`, the molecule was classed as inactive.
In the case of `CCC(C)c1ccccc1O` (stereo unspecified), the molecule was called inactive.
Turning to `Cc1[nH]nc2c1N=C(c1ccccc1Cl)c1cc([N+](=O)[O-])ccc1N2`, the AC50 was 11.2 µM (active).
In the case of `CC(=O)Nc1ccc(O)cc1`, the molecule was classed as inactive.
The same measure, in the same setting: the value for `CN(Cc1cnc2nc(N)nc(N)c2n1)c1ccc(C(=O)N[C@@H](CCC(=O)O)C(=O)O)cc1` was “inactive”; that for `O=C(c1ccccc1)c1ccccc1` was “inactive”.
For `CS(=O)(=O)c1ccc([C@@H](CC2CCCC2)C(=O)Nc2cnccn2)cc1Cl`, the AC50 is 86.9 µM (active).
For `OCC(CO)(CBr)CBr`, the outcome was inactive.
With `CCCCCCCCCCCCOS(=O)(=O)O`, the concentration at half-maximal activity (AC50) was 80.4 µM (active).
On to `CCCCC=O`, for which the result was inactive.
For `CN(C)CCOC(c1ccccc1)c1ccccc1`, the result was inactive.
Consider `N=C(N)c1ccc(OCCCCCOc2ccc(C(=N)N)cc2)cc1`, for which the AC50 is 3.64 µM (active).
